Laboratory results published in PubChem BioAssay AID1159580 (chemical genetic matrix, 2015).
Among all 5,500 compounds or so, about 2,000 (36%) were called active. About 18% were inconclusive and are not listed. No stated cut-off is given here; in the data, active means normalized growth mostly below about 0.91 (no sharp cut-off); inconclusive means no clear call, values can overlap the other calls; inactive means mostly above about 0.92. Some of the results follow.

Assay: chemical genetic growth profiling, strain panel (AID 1159580);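 further: tested at 20 µM; growth read once vehicle control cultures reached saturation at 30 °C; 1 = growth at the plate median or of vehicle wells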
Settings: S. cerevisiae deletion strains, growth OD
[1] = locus YAR019C, strain CDC15, stronger effect = lower value
[2] = locus YBL105C, strain PKC1, stronger effect = lower value
[3] = locus YBR135W, strain CKS1, stronger effect = lower value
[4] = locus YBR136W, strain MEC1, stronger effect = lower value
[5] = locus YBR160W, strain CDC28, stronger effect = lower value
[6] = locus YDL017W, strain CDC7, stronger effect = lower value
[7] = locus YDL028C, strain MPS1, stronger effect = lower value
[8] = locus YDL101C, strain DUN1, stronger effect = lower value
[9] = locus YDL108W, strain KIN28, stronger effect = lower value
[10] = locus YDL132W, strain cdc53, stronger effect = lower value
[11] = locus YDL214C, strain PRR2, stronger effect = lower value
[12] = locus YDR052C, strain DBF4, stronger effect = lower value
[13] = locus YDR054C, strain cdc34, stronger effect = lower value
[14] = locus YDR226W, strain ADK1, stronger effect = lower value
[15] = locus YDR477W, strain SNF1, stronger effect = lower value
[16] = locus YER123W, strain YCK3, stronger effect = lower value
[17] = locus YER133W, strain GLC7, stronger effect = lower value
[18] = locus YFL009W, strain cdc4, stronger effect = lower value
[19] = locus YFL029C, strain CAK1, stronger effect = lower value
[20] = locus YFR003C, strain YPI1, stronger effect = lower value
[21] = locus YFR019W, strain FAB1, stronger effect = lower value
[22] = locus YFR028C, strain CDC14, stronger effect = lower value
[23] = locus YGR040W, strain KSS1, stronger effect = lower value
[24] = locus YGR052W, strain FMP48, stronger effect = lower value
[25] = locus YGR092W, strain DBF2, stronger effect = lower value
[26] = locus YHR030C, strain SLT2, stronger effect = lower value
[27] = locus YHR079C, strain IRE1, stronger effect = lower value
[28] = locus YHR082C, strain KSP1, stronger effect = lower value
[29] = locus YHR205W, strain SCH9, stronger effect = lower value
[30] = locus YIL147C, strain SLN1, stronger effect = lower value
[31] = locus YJL095W, strain BCK1, stronger effect = lower value
[32] = locus YJL128C, strain PBS2, stronger effect = lower value
[33] = locus YJL157C, strain FAR1, stronger effect = lower value
[34] = locus YJR016C, strain ILV3, stronger effect = lower value
[35] = locus YJR066W, strain TOR1 (second series), stronger effect = lower value
[36] = locus YJR066W, strain TOR1, stronger effect = lower value
[37] = locus YKL048C, strain ELM1, stronger effect = lower value
[38] = locus YKL067W, strain YNK1, stronger effect = lower value
[39] = locus YKL101W, strain HSL1, stronger effect = lower value
[40] = locus YKL193C, strain SDS22, stronger effect = lower value
[41] = locus YKL203C, strain TOR2, stronger effect = lower value
[42] = locus YLR113W, strain HOG1, stronger effect = lower value
[43] = locus YLR133W, strain CKI1, stronger effect = lower value
[44] = locus YLR403W, strain SFP1, stronger effect = lower value
[45] = locus YML070W, strain DAK1, stronger effect = lower value
[46] = locus YMR001C, strain CDC5, stronger effect = lower value
[47] = locus YMR205C, strain PFK2 (second series), stronger effect = lower value
[48] = locus YMR277W, strain FCP1, stronger effect = lower value
[49] = locus YNL006W, strain LST8, stronger effect = lower value
[50] = locus YNL020C, strain ARK1, stronger effect = lower value
[51] = locus YNL161W, strain CBK1, stronger effect = lower value
[52] = locus YNL183C, strain NPR1, stronger effect = lower value
[53] = locus YNL207W, strain RIO2, stronger effect = lower value
[54] = locus YNL222W, strain SSU72, stronger effect = lower value
[55] = locus YNL307C, strain MCK1 (second series), stronger effect = lower value
[56] = locus YOL078W, strain AVO1, stronger effect = lower value
[57] = locus YOL136C, strain PFK27, stronger effect = lower value
[58] = locus YOR061W, strain CKA2, stronger effect = lower value
[59] = locus YOR119C, strain RIO1, stronger effect = lower value
[60] = locus YOR231W, strain MKK1, stronger effect = lower value
[61] = locus YOR329C, strain SCD5, stronger effect = lower value
[62] = locus YPL031C, strain PHO85, stronger effect = lower value
[63] = locus YPL153C, strain RAD53, stronger effect = lower value
[64] = locus YPL204W, strain HRR25, stronger effect = lower value
[65] = locus YPL209C, strain IPL1, stronger effect = lower value
[66] = locus YPR025C, strain CCL1, stronger effect = lower value
[67] = locus YPR106W, strain ISR1, stronger effect = lower value
[68] = locus YPR111W, strain DBF20, stronger effect = lower value
[69] = strain NNK1, stronger effect = lower value
[70] = strain TSCII, stronger effect = lower value

Measured: normalized growth

N/C(=N/OC(=O)c1cnn(-c2ccc([N+](=O)[O-])cc2)c1C(F)(F)F)c1ccc(Cl)cc1
inactive: [1] 0.985 | [2] 0.972 | [3] 0.964 | [4] 0.971 | [5] 0.974 | [6] 0.984 | [7] 0.985 | [8] 0.992 | [9] 0.975 | [10] 0.974 | [11] 0.937 | [12] 0.983 | [13] 0.97 | [14] 0.982 | [15] 0.944 | [16] 0.96 | [17] 0.82 | [18] 0.982 | [19] 0.973 | [20] 0.98 | [21] 0.974 | [22] 0.979 | [23] 0.916 | [24] 1.06 | [25] 0.964 | [26] 1.01 | [27] 1.04 | [28] 1.07 | [29] 0.699 | [30] 0.979 | [31] 1.04 | [32] 0.98 | [33] 0.973 | [34] 0.976 | [35] 0.955 | [36] 1.01 | [37] 0.993 | [38] 0.972 | [39] 0.983 | [40] 0.982 | [41] 1.04 | [42] 0.98 | [43] 0.881 | [44] 0.74 | [45] 0.92 | [46] 0.981 | [47] 0.886 | [48] 0.981 | [49] 0.99 | [50] 0.989 | [51] 0.979 | [52] 1.01 | [53] 0.98 | [54] 0.969 | [55] 0.987 | [56] 0.969 | [57] 0.979 | [58] 0.912 | [59] 1.06 | [60] 0.961 | [61] 0.985 | [62] 0.974 | [63] 0.976 | [64] 1.01 | [65] 0.978 | locus YPL256C, strain CLN2, stronger effect = lower value 0.961 | [66] 0.973 | [67] 0.993 | [68] 0.976 | [69] 0.995 | [70] 0.989

O=C(OCc1ccccc1Br)c1cc([N+](=O)[O-])cc([N+](=O)[O-])c1
inactive: [1] 0.973 | [2] 0.986 | [3] 0.969 | [4] 0.98 | [5] 0.988 | [6] 0.984 | [7] 0.981 | [8] 0.985 | [9] 0.969 | [10] 0.961 | [11] 0.846 | [12] 0.984 | [13] 0.965 | [14] 0.981 | [15] 0.841 | [16] 0.84 | [17] 0.888 | [18] 0.983 | [19] 0.975 | [20] 0.977 | [21] 0.905 | [22] 0.974 | [23] 0.868 | [24] 0.871 | [25] 0.757 | [26] 0.92 | [27] 0.96 | [28] 0.923 | [29] 0.83 | [30] 0.976 | [31] 0.92 | [32] 0.944 | [33] 0.825 | [34] 0.973 | [35] 0.781 | [36] 0.885 | [37] 0.922 | [38] 0.876 | [39] 0.88 | [40] 0.974 | [41] 0.939 | [42] 0.892 | [43] 0.887 | [44] 0.857 | [45] 0.825 | [46] 0.967 | [47] 0.842 | [48] 0.988 | [49] 0.974 | [50] 0.869 | [51] 0.988 | [52] 0.947 | [53] 0.966 | [54] 0.989 | [55] 0.877 | [56] 0.978 | [57] 0.867 | [58] 0.809 | [59] 0.952 | [60] 0.937 | [61] 0.973 | [62] 0.876 | [63] 0.866 | [64] 0.86 | [65] 0.984 | [66] 0.982 | [67] 0.976 | [68] 0.973 | [69] 0.977 | [70] 0.976
